Source: PubChem
Most compounds without a hit are left out; they make up all but 3.2% or so of the library.
RE007 growth inh = qHTS Assay for Inhibitors of the HIV-1 protein Vpr; Potency, µM (top dose mostly 92.2 µM), without a hit: at the top dose activity change, negative = less growth, most hits filed as inhibitors; hit rate 0.21% among 360,000; S. pombe RE007 Vpr strain, BacTiter-Glo ATP luminescence, 24 h; active = well fitted falling curve with a large enough effect; inconclusive = small, poorly fitted or top-dose-only effect; inactive = no such curve, though single readings can be large or run the other way; note: nearly all actives have a fitted effect of over 50% in size
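Fission yeast strain RE007, carrying one chromosomally integrated HIV-1 vpr copy, was seeded at OD 0.01 in PMG+AL medium with 23 nL pinned compound. After 24 h at 30 °C and 99% humidity, viability was read by BacTiter-Glo luminescence.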
AmpC detergent = qHTS Inhibitors of AmpC Beta-Lactamase (assay with detergent); AID 485294, 2010; hit rate 0.041% among 370,000; Potency, µM (highest dose often 114 µM), for inactives: at the highest dose activity change, negative = inhibition, actives largely listed as inhibitors; P00811; AmpC hydrolysis of nitrocefin, absorbance 480 nm, 0.01% Triton;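 note: 0% = no-compound wells and -100% = no-enzyme wells; nearly all actives have a fitted effect of over 25% in size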
Target sequence (P00811 whole entry, looked up): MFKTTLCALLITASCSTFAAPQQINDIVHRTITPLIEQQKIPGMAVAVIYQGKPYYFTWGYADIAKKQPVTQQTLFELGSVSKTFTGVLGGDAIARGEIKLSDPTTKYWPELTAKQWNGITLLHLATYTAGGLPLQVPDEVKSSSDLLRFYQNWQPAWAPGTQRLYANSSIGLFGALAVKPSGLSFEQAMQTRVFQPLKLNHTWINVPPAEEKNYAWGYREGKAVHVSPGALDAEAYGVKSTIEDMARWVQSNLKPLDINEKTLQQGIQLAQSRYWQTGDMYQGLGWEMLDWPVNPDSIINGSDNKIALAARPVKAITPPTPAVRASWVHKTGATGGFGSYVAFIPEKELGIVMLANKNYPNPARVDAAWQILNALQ
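20 mM phosphate pH 7.0 + 0.01% (detergent screen) or 0.0001% Triton X-100; 5.3 nM AmpC reagent; cpd preinc 15 min RT; nitrocefin (800 uM stock) to start; A480 q20 s × 4 min; Activity was normalised to no-enzyme and no-compound control wells.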
AMA1-RON2 inh = qHTS for Inhibitors of AMA1-RON; Towards Development of Antimalarial Drug Lead: Primary Screen; Plasmodium falciparum AMA1 (3D7) - RON2 peptide interaction; AlphaScreen AMA1-biotinylated RON2 peptide binding; Potency, µM (series often up to 58.2 µM), inactives show at the top dose activity change, negative = inhibition, usual class: inhibitors; hit rate 0.2% among 360,000; AID 720542, 2013;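 note: 0% = vehicle wells and -100% = peptide control; nearly all actives have a fitted effect of over 45% in size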
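AMA1 (3D7) with his tag at 25 nM final met compounds first, then biotinylated RON2 peptide at 25 nM; detection used donor plus acceptor beads, 10 µg/mL apiece, read by AlphaScreen after 30 min at room temperature.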
AmpC no deterg = qHTS Inhibitors of AmpC Beta-Lactamase (assay without detergent); Potency, µM (doses to about 57.1 µM), for inactives: at the top dose activity change, negative = inhibition, actives largely listed as inhibitors; AmpC nitrocefin hydrolysis, absorbance 480 nm, 0.0001% Triton; P00811; AID 485341, 2010; hit rate 0.52% among 330,000;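 note: plate controls were no compound for no effect and no enzyme for full effect; nearly all actives have a fitted effect of over 20% in size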
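20 mM phosphate pH 7.0 + 0.01% (detergent screen) or 0.0001% Triton X-100; 5.3 nM AmpC reagent; cpd preinc 15 min RT; nitrocefin (800 uM stock) to start; A480 q20 s × 4 min; Activity was normalised to no-enzyme and no-compound control wells.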
Sm TGR inh = qHTS Assay for the Inhibitors of Schistosoma Mansoni Peroxiredoxins. Schistosoma mansoni thioredoxin glutathione reductase (TGR), Q962Y6. purified TGR, DTNB reduction, TNB absorbance 405 nm. Potency, µM (series often up to 114 µM), inactives show top-dose activity change, negative = inhibition, most hits filed as inhibitors. hit rate 3% among 360,000; note: nearly all actives have a fitted effect of over 60% in size
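TGR 20 nM + NADPH 100 uM (dispensed conc.), cpd preinc 15 min RT; start with NADPH (500 uM addition) then DTNB (15 mM addition). Kinetic TNB absorbance, 405 nm filter. Four-parameter Hill fit across titration.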
* hit, by the source's call; ? = inconclusive; . = not tested or not shown; [ ] = remark or other dose. Unless noted, calls come from the whole dose curve; as a rule, active = well fitted curve in the direction sought with a large enough effect; inconclusive = small, poorly fitted or top-dose-only effect, or another doubt; inactive = no such curve, though single readings can be large; an effect the other way counts as inactive or inconclusive. Unless noted, % is set by controls: 0 for no effect and ±100 for the full control effect; potency is the fitted concentration of half-maximal effect.

SMILES	RE007 growth inh	AmpC detergent	AMA1-RON2 inh	AmpC no deterg	Sm TGR inh
COc1ccc(CN2CCN(CCc3ccccc3)C(CCO)C2)c(O)c1 (stereo unspecified)	3%	0%	-4%	41%	45µM*
O=C1ON=C(c2ccccc2)/C1=C/c1ccc(O)c(O)c1	.	0%	46%	-22%	5µM*
Cc1ccccc1S(=O)(=O)Cc1ccc(C(=O)NCc2ccccc2Cl)o1	.	-11%	.	.	-3%
COc1cc(NS(=O)(=O)c2ccc(NC(=S)NC(=O)c3cccs3)cc2)nc(OC)n1	?	0%	64%	-35%	22µM*
Cc1cccc2c1N(Cc1ccccc1OCCC(C)C)C(=O)C2=O	.	16%	.	.	0%
CCOc1ccc(NC(=O)Cn2cnc3c(oc4ccccc43)c2=O)cc1	.	15%	.	.	1%
CSc1ccc(CCNC(=O)CN2C(=O)COc3ccc(S(=O)(=O)N4CCCC4)cc32)cc1	.	-12%	.	.	-8%
COc1ccc(NC(=S)NC(=O)c2ccc3c(c2)OCCO3)cc1	-6%	.	-12%[11.6 µM]	-18%	.
CC1(C)C2CC=C(/C=N/NC(=O)c3ccccc3O)C1C2 (stereo unspecified)	-7%	-10%	?	11µM*	-14%
O=C(N/N=C/c1ccc(N2CCOCC2)o1)c1ccccc1[N+](=O)[O-]	7%	-13%	38%	-20%	8.9µM*
CCOc1ccc(OCC(=O)OCn2c(SC)nnc(C)c2=O)cc1	22%	0%	0%	-12%	10%
CCSC(=O)CCCCCCCCCCCO	3.2µM*	-3%	33%	30%	-4%
CCOc1ccc(/C=C/C2=CC(C)(C)NC(=S)N2)cc1	-17%	-14%	29%	-60%	8.9µM*
N#Cc1ccc(CSc2nnc(-c3ccccc3)n2Cc2ccco2)cc1	3%	-2%	0%	-6%	-1%
CCOC(=O)c1cnc2ccc(C(=O)OC)cc2c1NCCN1CCOCC1	-14%	-14%	2%	-14%	32µM*
Cc1ccc(CS(=O)(=O)c2ncc(Cl)c(C(=O)Nc3ccc(OC(F)F)cc3)n2)cc1	-6%	-3%	-18%	-14%	10µM*
Cc1ccc(Cl)c2c1N[C@@H](c1ccc(C(=O)O)cc1)[C@H]1CC=C[C@@H]21	.	-10%	.	.	-21%
Cc1c(C(=O)NCc2ccccc2)sc2nc3n(c(=O)c12)CCCCC3	.	5%	.	.	?
N#Cc1c(NC(=O)CSc2ncnc3sccc23)oc(-c2ccco2)c1-c1ccco1	18%	-8%	5%	1.8µM*	4µM*
O=C(NC1CC1)C1=C[C@H](C2CCCCC2)C[C@H](OCc2ccc(CO)cc2)O1	17%	-5%	-11%	127%	-5%
O=C1CC(N2CCN(c3ccccc3Cl)CC2)C(=O)N1c1ccccc1 (stereo unspecified)	?	-5%	9%	69%	45µM*
N#Cc1ccccc1NC(=O)C(=O)NCC(c1cccnc1)N1CCc2ccccc21 (stereo unspecified)	.	15%	.	.	6%
Oc1ccc(NCc2cccs2)cc1	-15%	0%	62%	-39%	50µM*
Cc1ccc(NC(=O)/C=C/c2ccco2)cc1F	.	-2%	.	.	14µM*
O=[N+]([O-])c1ccc(/C=C2\CCC(C3=CCCC3)=C2N2CCOCC2)cc1	?	-4%	-10%	-48%	32µM*
SMILES	RE007 growth inh	AmpC detergent	AMA1-RON2 inh	AmpC no deterg	Sm TGR inh
COc1ccc(-n2nc3cc(C)c(NC(=O)COc4cccc(C)c4)cc3n2)cc1	.	9%	.	.	1%
Cc1ccc(-n2nc(C)c3c(C(F)(F)F)cc(-c4cccnc4)nc32)cc1C	.	1%	.	.	-22%
CCOc1ccc(NS(=O)(=O)c2ccc(C(=O)NCC(c3cccs3)N3CCOCC3)cc2)cc1 (stereo unspecified)	-23%	-3%	-16%	28%	-1%
CCOc1ccc(-c2nc(CSCC(=O)N3CCN(C(=O)c4ccco4)CC3)c(C)o2)cc1	-15%	?	-7%	107%	89µM*
Cc1ccc(N/N=C/c2ccc(N3CCOCC3)cc2)cc1C	22%	-7%	-12%	0%	25µM*
COc1ccc(-c2noc(-c3ccc(NCc4ccco4)c([N+](=O)[O-])c3)n2)cc1	.	17%	.	.	-4%
O=C(Nc1cc(-c2nc3ccccc3o2)ccc1Cl)c1sc2c([N+](=O)[O-])cccc2c1Cl	.	4%	.	.	0%
COc1ccc2c(c1)-c1c(sn(-c3ccccc3)c1=S)C(C)(C)N2	4%	-13%	13µM*	-32%	2%
COc1ccc(S(=O)(=O)c2cn(C)c3cc(N4CCCCCC4)c(F)cc3c2=O)cc1	.	12%	.	.	4%
CCn1c(=O)c([N+](=O)[O-])c(NCCN(C)C)c2ccccc21	2%	5%	12%	-7%	11%
Cc1nn(-c2ccccc2)c2sc(C(=O)Nc3ccc(Cl)cc3Cl)cc12	.	0%	.	.	-8%
COc1cc(CN2CCC(C(=O)NC3CCCC3)CC2)cc(OC)c1O	-1%	-8%	-11%	-19%	8.9µM*
COc1cccc2c1cc1c(=O)n(CC(=O)N3CCN(c4ccccc4F)CC3)nc(C)n12	.	24%	.	.	11%
Cn1c(=O)c2c(nc(NN=C3CCCCC3)n2C)n(C)c1=O	-25%	-2%	29%	-14%	13µM*
Cc1ccc(C(c2cc(Cl)c3cccnc3c2O)N2CCN(C)CC2)cc1 (stereo unspecified)	-14%	-4%	-2%	-32%	0.71µM*
COc1ccc(N2Cc3cccc(C(=O)Nc4ccc(Cl)cc4)c3C2=O)cc1	.	-14%	.	.	0%
Cc1[nH]c2ccccc2c1C1C(c2ccccc2)=NN=C(C(C)C)N1O (stereo unspecified)	-9%	-9%	5%	-19%	11µM*
O=C(c1ccc(Br)o1)N1CCN(c2ccccn2)CC1	-3%	-1%	-3%	4%	-1%
Cc1cc(Nc2cc(F)ccc2C)n2ncnc2n1	4%	-4%	-2%	28µM*	-3%
Cc1ccc(/C=C/C(=O)Nc2ccccc2C(N)=O)o1	.	10%	.	.	22µM*
